Source: PubChem BioAssay (NCATS)
Records with an inconclusive call do not appear. Calls of active or inactive are those of the source. Unless noted, calls follow the shape of the dose curve; as a rule, active = well fitted curve in either direction with a large enough effect (not every such curve was filed as active); inconclusive = small, poorly fitted or top-dose-only effect, or another doubt; inactive = flat fitted curve, though single readings scatter.

Key:
[1] = tested on: HIV-1 nucleocapsid protein NCp7 (binding to TG oligonucleotide); experiment: HIV Nucleocapsid (AID 346; call rule not given here;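 also: potency is read from the fitted curve at half-maximal effect; potency is for inhibitors that block NC binding and lower polarization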); conditions: HIV-1 NC / fluorescein-TGTGTGTG probe, fluorescence polarization
In short: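 HIV-1 NC (100 nM) binding to fluorescein-labelled ssDNA TG4xF (10 nM) in Hepes pH 7.5, 250mM NaCl, 1uM ZnCl2, TCEP and 2-mercaptoethanol; compounds pin-transferred, 1 hr room temperature, fluorescence polarization read on CCD imager.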

[2] = target: Lysosomal acid glucosylceramidase (Homo sapiens) (UniProt P04062); experiment: Glucocerebrosidase-p2 (AID 348; in the data active = potency below about 10 µM; also: potency is read from the fitted curve at half-maximal effect); conditions: purified GBA, blue fluorogenic substrate, 40 min
Chain of Lysosomal acid glucosylceramidase (Homo sapiens) (P04062 whole entry, looked up): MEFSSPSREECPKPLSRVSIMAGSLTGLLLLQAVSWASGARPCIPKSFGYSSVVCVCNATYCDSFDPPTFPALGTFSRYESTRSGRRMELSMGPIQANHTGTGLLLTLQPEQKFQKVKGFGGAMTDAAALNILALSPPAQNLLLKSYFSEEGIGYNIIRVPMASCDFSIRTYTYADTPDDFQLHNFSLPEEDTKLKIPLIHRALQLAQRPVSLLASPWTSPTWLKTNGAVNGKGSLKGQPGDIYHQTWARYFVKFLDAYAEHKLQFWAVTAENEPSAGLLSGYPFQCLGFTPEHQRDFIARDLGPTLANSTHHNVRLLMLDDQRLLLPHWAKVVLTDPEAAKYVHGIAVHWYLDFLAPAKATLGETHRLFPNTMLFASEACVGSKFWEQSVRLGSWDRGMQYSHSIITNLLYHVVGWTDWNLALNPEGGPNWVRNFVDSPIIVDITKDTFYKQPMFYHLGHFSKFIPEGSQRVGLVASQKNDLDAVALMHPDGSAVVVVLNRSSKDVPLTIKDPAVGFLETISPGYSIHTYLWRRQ
In short: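 Normal human glucocerebrosidase (0.2 nM) with blue fluorogenic substrate (80 uM final) in citrate/phosphate pH 5.9 with 10mM sodium taurocholate, 0.01% tween-20; 40 min RT, NaOH/glycine stop; fluorescence Ex 365/Em 440; AC50 from a titration from 0.6 nM upwards.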

[3] = AP1 Signaling Pathway (AID 357); conditions: ME-180 AP-1-bla reporter, EGF-induced, beta-lactamase ratio, 5 h; at 7.69 µM (top of the series) unless noted; also: % is scaled to controls: 0 for no effect and ±100 for the full control effect
In short: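 ME-180 cells with beta-lactamase reporter under AP-1 response element, stimulated with EC50 EGF; compounds tested in titration series, 5 h at 37 °C. CCF4 substrate added 2.5 h at room temperature; 460/530 nm emission ratio gave %activity and AC50.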

[4] = target: Cytochrome P450 1A2 (Homo sapiens) (UniProt P05177); experiment: p450-cyp1a2 (AID 410; calls by dose curve; also: potency is read from the fitted curve at half-maximal effect;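 as to activity change, negative = inhibition: -100% = full effect of reference inhibitor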); conditions: recombinant CYP1A2, luciferin-ME demethylation, luminescence; series mostly up to 11.4 µM
Chain of Cytochrome P450 1A2 (Homo sapiens) (P05177 whole entry, looked up): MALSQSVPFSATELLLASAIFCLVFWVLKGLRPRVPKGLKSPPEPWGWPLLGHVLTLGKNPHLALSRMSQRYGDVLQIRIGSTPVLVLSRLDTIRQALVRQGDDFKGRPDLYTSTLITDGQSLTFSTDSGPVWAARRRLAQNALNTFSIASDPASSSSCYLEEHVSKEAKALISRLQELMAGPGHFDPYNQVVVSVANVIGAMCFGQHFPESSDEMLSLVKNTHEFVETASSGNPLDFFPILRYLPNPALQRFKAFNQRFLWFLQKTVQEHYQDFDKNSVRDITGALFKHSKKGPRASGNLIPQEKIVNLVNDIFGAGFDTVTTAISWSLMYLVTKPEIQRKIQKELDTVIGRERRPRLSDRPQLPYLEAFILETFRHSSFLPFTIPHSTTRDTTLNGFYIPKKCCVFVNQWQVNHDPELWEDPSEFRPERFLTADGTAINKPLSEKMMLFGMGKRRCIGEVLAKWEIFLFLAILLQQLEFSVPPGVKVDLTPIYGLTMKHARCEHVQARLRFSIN
In short: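 Read-out is luminescence from luciferin produced by CYP1A2 demethylation of Luciferin-ME (100uM, at Km). Detection reagent stopped the 60 min NADPH-dependent reaction; signals were normalized to 57 uM furafylline.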

[5] = NFAT Signaling Pathway (AID 444); conditions: Jurkat NFAT-bla M1, carbachol, beta-lactamase ratio, 5 h; at 7.69 µM (top of the series) unless noted;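 also: carbachol stimulus at about its EC50 of 1 µM final; % is scaled to controls: 0 for no effect and ±100 for the full control effect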
In short: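 Jurkat cells carrying an NFAT-driven β-lactamase reporter and co-transfected muscarinic M1 receptor were treated with compound plus carbachol (1 uM final, an EC50 level) for 5 h at 37 °C. CCF4 loading followed for 1 h at RT; 460/530 nm ratio gave %activity.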

[6] = Stat Signaling Pathway (AID 446); conditions: ME-180 (cervical carcinoma) SIE beta-lactamase reporter, IL-6 stimulated, 5 h; at 7.69 µM (top of the series) unless noted;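 also: ME-180 cervical cancer cells given 40 pM IL-6 alongside compound; SIE-controlled beta-lactamase reporter measured as 460/530 nm FRET emission ratio; % is scaled to controls: 0 for no effect and ±100 for the full control effect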
In short: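 Normalization used AC90 stimulation (300 pM IL-6) and AC90 inhibition (125 nM pan-JAK inhibitor at 40 pM IL-6). The underlying signal is SIE-driven beta-lactamase in ME-180 cells after 5 h IL-6 exposure with compound.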

[7] = target: Glucocorticoid receptor (Homo sapiens) (UniProt P04150); experiment: GR-GFP Redistribution (AID 450;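 active = compounds whose dose series gives a full or clear partial fitted curve of increased nuclear translocation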; also: potency is read from the fitted curve at half-maximal effect); conditions: U2OS GR-GFP nuclear translocation, laser cytometry, 2 h
Chain of Glucocorticoid receptor (Homo sapiens) (P04150 whole entry, looked up, the tested form may be a part): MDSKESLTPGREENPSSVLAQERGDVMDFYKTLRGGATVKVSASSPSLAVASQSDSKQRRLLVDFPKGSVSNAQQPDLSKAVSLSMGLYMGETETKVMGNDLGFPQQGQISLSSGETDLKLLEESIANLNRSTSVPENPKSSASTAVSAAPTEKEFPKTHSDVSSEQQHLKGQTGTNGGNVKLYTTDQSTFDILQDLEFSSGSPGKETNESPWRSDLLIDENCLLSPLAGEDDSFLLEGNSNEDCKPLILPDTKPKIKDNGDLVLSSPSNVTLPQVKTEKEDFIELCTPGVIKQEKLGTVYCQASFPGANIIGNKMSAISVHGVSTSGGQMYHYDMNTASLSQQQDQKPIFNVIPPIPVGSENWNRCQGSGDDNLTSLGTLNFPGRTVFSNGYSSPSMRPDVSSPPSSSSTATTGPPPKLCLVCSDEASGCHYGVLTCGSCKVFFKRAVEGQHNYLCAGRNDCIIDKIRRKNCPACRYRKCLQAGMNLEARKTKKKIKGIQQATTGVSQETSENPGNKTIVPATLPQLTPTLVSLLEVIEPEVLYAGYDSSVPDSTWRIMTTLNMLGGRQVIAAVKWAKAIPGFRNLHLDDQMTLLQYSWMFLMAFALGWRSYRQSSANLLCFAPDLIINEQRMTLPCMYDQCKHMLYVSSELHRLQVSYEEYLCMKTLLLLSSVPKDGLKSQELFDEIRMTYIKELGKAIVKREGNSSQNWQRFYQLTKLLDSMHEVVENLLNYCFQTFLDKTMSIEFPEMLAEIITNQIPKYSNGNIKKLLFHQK

[8] = target: Glucocorticoid receptor (Homo sapiens) (UniProt P04150); experiment: GR-EFC Redistribution (AID 451; calls by dose curve; also: potency is read from the fitted curve at half-maximal effect); conditions: CHO-K1 GR-EFC translocation, beta-gal luminescence, 2 h
In short: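 CHO-K1 cells stably expressing nuclear-localized β-gal enzyme acceptor and GR fused C-terminally to the enzyme donor fragment; ligand-driven nuclear translocation restores β-gal by complementation. Compounds titrated up to 46 uM final, 2 h at 37 °C; luminescence read.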

[9] = target: Mitogen-activated protein kinase 10 (Mus musculus) (UniProt Q61831); experiment: JNK3 AlphaScreen Assay (AID 530); conditions: JNK3 lysate, c-Jun phosphorylation; series mostly up to 57.1 µM;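 also: kinase came from lysate of stimulated human HepG2 cells; signal reports phosphorylation of biotinylated GST-cJun 1-79 at Ser73 with 10 µM ATP; % is scaled to controls: 0 for no effect and ±100 for the full control effect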
In short: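 Biotinylated GST-cJun(1-79) served as substrate for JNK3 in HepG2 lysates stimulated with IL-1beta and TNF-alpha. ATP was 10 uM final, pH 7.6. Ser73 phosphorylation was quantified by AlphaScreen (680 nm excitation).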

[10] = target: 3',5'-cyclic-AMP phosphodiesterase 4B (Homo sapiens) (UniProt Q07343); experiment: qHTS Assay for Inhibitors of PDE-IV (AID 607; active = well fitted activation curve with a large enough effect in the main read-out, with a control signal flat, not every such curve was filed as active; also: % of control where 0% means no effect); conditions: HEK293 ACTOne CNG channel cells, membrane potential fluorescence; series mostly up to 22.9 µM
Chain of 3',5'-cyclic-AMP phosphodiesterase 4B (Homo sapiens) (Q07343 whole entry, looked up): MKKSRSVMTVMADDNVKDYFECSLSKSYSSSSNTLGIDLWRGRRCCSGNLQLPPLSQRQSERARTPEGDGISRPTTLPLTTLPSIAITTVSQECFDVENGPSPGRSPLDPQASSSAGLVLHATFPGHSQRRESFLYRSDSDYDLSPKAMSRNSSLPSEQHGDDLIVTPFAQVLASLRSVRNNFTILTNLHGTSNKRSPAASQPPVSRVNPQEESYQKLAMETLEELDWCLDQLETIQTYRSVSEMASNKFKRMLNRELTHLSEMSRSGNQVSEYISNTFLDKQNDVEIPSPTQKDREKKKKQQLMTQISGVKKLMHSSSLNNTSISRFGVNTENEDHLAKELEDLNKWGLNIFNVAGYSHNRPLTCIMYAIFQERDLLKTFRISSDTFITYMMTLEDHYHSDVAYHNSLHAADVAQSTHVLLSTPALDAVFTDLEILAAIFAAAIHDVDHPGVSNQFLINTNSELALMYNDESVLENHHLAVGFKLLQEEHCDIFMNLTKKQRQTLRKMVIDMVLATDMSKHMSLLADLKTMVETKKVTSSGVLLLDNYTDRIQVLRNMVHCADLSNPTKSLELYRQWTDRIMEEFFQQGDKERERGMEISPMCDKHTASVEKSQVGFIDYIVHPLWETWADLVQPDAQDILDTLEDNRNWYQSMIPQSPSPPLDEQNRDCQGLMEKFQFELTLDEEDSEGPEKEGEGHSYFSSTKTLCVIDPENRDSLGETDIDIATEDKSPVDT
In short: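 HEK293 ACTOne cells with CNG channel (1000/well), endogenous PDE4; membrane potential dye, compounds up to 22.9 uM final. Fluorescence Ex 535/Em 590; RO 20-1724 (100 uM final) as reference.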

[11] = target: Cytochrome P450 3A4 (Homo sapiens) (UniProt P08684); experiment: qHTS Assay for Inhibitors and Substrates of Cytochrome P450 3A4 (AID 884; active = well fitted curve in the direction sought with a large enough effect; an effect the other way counts as inactive or inconclusive; also: potency is read from the fitted curve at half-maximal effect; nearly all actives have a fitted effect of over 50% in size); conditions: recombinant CYP3A4, Luciferin-PPXE luminescence; series mostly up to 57.1 µM
Chain of Cytochrome P450 3A4 (Homo sapiens) (P08684 whole entry, looked up): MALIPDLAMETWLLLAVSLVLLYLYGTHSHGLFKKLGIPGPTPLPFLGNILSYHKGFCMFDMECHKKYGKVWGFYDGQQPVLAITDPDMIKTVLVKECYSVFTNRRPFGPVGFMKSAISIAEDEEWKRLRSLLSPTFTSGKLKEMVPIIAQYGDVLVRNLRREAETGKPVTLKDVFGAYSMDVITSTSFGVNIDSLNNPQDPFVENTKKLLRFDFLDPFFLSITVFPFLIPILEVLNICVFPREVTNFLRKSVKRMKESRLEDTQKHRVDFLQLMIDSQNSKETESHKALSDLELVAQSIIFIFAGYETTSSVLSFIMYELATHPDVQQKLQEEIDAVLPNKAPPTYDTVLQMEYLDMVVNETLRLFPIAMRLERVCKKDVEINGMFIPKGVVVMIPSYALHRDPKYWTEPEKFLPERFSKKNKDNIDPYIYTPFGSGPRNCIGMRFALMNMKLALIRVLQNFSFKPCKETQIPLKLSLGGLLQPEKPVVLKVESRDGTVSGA
In short: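 Luminescent readout of luciferin produced by CYP3A4 (20 nM) dealkylation of Luciferin-PPXE, 25 uM (its KM). NADPH-driven reaction ran 60 min at RT after 10 min compound preincubation; data scaled to 57 uM ketoconazole as 100% inhibition.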

[12] = target: Cytochrome P450 3A4 (Homo sapiens) (UniProt P08684); experiment: qHTS Assay for Activators of Cytochrome P450 3A4 (AID 885; active = well fitted curve in the direction sought with a large enough effect; an effect the other way counts as inactive or inconclusive; also: nearly all actives have a fitted effect of over 65% in size); conditions: recombinant CYP3A4, Luciferin-PPXE luminescence, 60 min; series mostly up to 57.1 µM
In short: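 Human CYP3A4 dealkylates Luciferin-PPXE to luciferin, which luciferase detection converts to light. Substrate was at its KM (25uM), buffer 200mM KPO4, reaction 60 min at RT.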

[13] = target: Cytochrome P450 2D6 (Homo sapiens) (UniProt P10635); experiment: qHTS Assay for Inhibitors and Substrates of Cytochrome P450 2D6 (AID 891; active = well fitted curve in the direction sought with a large enough effect; an effect the other way counts as inactive or inconclusive; also: potency is read from the fitted curve at half-maximal effect; nearly all actives have a fitted effect of over 60% in size); conditions: recombinant CYP2D6, luciferin-ME EGE luminescence; series mostly up to 11.4 µM
Chain of Cytochrome P450 2D6 (Homo sapiens) (P10635 whole entry, looked up): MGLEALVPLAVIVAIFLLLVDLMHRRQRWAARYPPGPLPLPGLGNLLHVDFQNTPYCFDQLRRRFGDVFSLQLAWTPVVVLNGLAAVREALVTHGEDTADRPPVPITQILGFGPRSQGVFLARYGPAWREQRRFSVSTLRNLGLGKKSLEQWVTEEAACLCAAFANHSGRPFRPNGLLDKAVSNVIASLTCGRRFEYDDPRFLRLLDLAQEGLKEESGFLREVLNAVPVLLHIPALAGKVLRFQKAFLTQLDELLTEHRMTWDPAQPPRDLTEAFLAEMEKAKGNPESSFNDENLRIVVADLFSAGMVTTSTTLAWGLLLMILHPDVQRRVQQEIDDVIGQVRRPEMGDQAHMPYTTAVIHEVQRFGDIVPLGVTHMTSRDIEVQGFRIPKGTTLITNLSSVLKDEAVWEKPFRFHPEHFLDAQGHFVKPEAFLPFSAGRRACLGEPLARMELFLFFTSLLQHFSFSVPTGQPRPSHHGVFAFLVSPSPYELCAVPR
In short: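 Luminescent read-out of luciferin formed by 5 nM human CYP2D6 demethylating 30 uM Luciferin-ME EGE (Km level) over 60 min at room temperature after NADPH regeneration addition. Data normalized to full inhibition by 1.43 uM quinidine.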

Clc1ccccc1-c1nc(NC2CCNCC2)c2ccccc2n1
inactive: Potency [1] > 20 µM

COc1ncc2nc(-c3ccc(F)cc3)c(=O)n(C[C@H]3CCCO3)c2n1
inactive: Potency [1] > 20 µM

COc1ccccc1CNc1ccnc(-c2ccccc2OC)n1
inactive: Potency [1] > 20 µM

O=c1c(-c2ccc(Cl)cc2)nc2cnc(N3CCNCC3)nc2n1-c1ccccc1
inactive: Potency [1] > 20 µM

C[C@@H]1CC[C@@H]2N(C1)C[C@H]1[C@@](O)([C@H](O)C[C@]3(O)[C@H]4CC[C@H]5[C@]6(O)O[C@]4(C[C@]13O)[C@@]5(C)CC[C@@H]6O)[C@@]2(C)O
inactive: Potency [2] > 11.4 µM | activity change, negative = inhibition [3] 0.655% | Potency [4] | activity change, negative = inhibition [5] 4.97% | activity, negative = inhibition [6] -1.33% | Potency [7] > 46 µM | Potency [8] > 9.22 µM | activity change, negative = inhibition [9] 4.3% [at 11.4 µM] | outcome [10]

c1ccc(CCN2CCCCCC2)nc1
inactive: Potency [2] > 11.4 µM | activity change, negative = inhibition [3] -1.84% | Potency [4] | activity change, negative = inhibition [5] -10.4% | activity, negative = inhibition [6] 3.27% | Potency [7] > 46 µM | Potency [8] > 9.22 µM | activity change, negative = inhibition [9] 4.35% [at 11.4 µM] | outcome [10]

C[C@@H]1[C@@H](C)N1C[C@H](O)Cn1ccnc1[N+](=O)[O-] (stereo partly drawn)
inactive: Potency [2] > 11.4 µM | activity change, negative = inhibition [3] 1.57% | Potency [4] | activity change, negative = inhibition [5] 5.22% | activity, negative = inhibition [6] -1.27% | Potency [7] > 46 µM | Potency [8] > 9.22 µM | activity change, negative = inhibition [9] -1.55% [at 11.4 µM] | outcome [10]

COc1ccccc1CN1CC[C@@]2(CCCN(S(C)(=O)=O)C2)C1
inactive: Potency [1] > 20 µM

COc1ccccc1-c1nc(NCCN2CCOCC2)c2ccccc2n1
inactive: Potency [1] > 20 µM

c1cncc(CNc2cc(-c3ccc4c(c3)OCO4)ncn2)c1
active: Potency [11] 0.794 µM
inactive: Potency [1] > 20 µM | Potency [12]

CC(C)CCC1(CCN)C(=O)NC(=O)NC1=O
inactive: Potency [2] > 11.4 µM | activity change, negative = inhibition [3] 5.02% | Potency [4] | activity change, negative = inhibition [5] 4.97% | activity, negative = inhibition [6] 1.34% | Potency [7] > 46 µM | Potency [8] > 9.22 µM | activity change, negative = inhibition [9] -0.876% [at 11.4 µM] | outcome [10]

O=c1c(CCc2ccccc2)nc2cnc(Oc3ccccc3)nc2n1C[C@H]1CCCO1
inactive: Potency [1] > 20 µM

COc1ccc(Oc2ncc3ncc(=O)n(Cc4ccc(F)cc4)c3n2)cc1
inactive: Potency [1] > 20 µM

O=C(O)[C@@H](Br)[C@H](Br)C(=O)O
inactive: Potency [2] > 11.4 µM | activity change, negative = inhibition [3] -8.85% | Potency [4] | activity change, negative = inhibition [5] 12.2% | activity, negative = inhibition [6] 3.93% | Potency [7] > 46 µM | Potency [8] > 9.22 µM | activity change, negative = inhibition [9] -1.13% [at 11.4 µM] | outcome [10]

CCNc1ncc2nc(-c3cn(C)c4ccccc34)c(=O)n(-c3ccc(OC)cc3)c2n1
active: Potency [1] 3.86 µM

O=[As](O)(O)c1ccc(N=Nc2ccc([As](=O)(O)O)cc2)cc1
inactive: Potency [2] > 11.4 µM | activity change, negative = inhibition [3] 2.76% | Potency [4] | activity change, negative = inhibition [5] 2.59% | activity, negative = inhibition [6] 4.67% | Potency [7] > 46 µM | Potency [8] > 9.22 µM | activity change, negative = inhibition [9] 2.69% [at 11.4 µM] | outcome [10]

CN(C)c1ncc2nc(-c3ccc(F)cc3)c(=O)n(Cc3cccs3)c2n1
inactive: Potency [1] > 20 µM | Potency [12]

COc1ccccc1CN1CCCC2(CCN(C(=O)Oc3ccccc3)CC2)C1
inactive: Potency [1] > 20 µM | Potency [2] > 11.4 µM | activity change, negative = inhibition [3] 3.33% | Potency [4] | activity, negative = inhibition [6] 1.52% | Potency [8] > 46 µM | Potency [9] | outcome [10] | Potency [12]
active: Potency [13] 3.98 µM

COc1cc(CCN)c(OC)c(OC)c1
active: Potency [4] 3.16 µM
inactive: Potency [2] > 11.4 µM | activity change, negative = inhibition [3] 7.8% | activity change, negative = inhibition [5] -9.45% | activity, negative = inhibition [6] -3.83% | Potency [7] > 46 µM | Potency [8] > 9.22 µM | activity change, negative = inhibition [9] 4.46% [at 11.4 µM] | outcome [10]

O=C(O)/C=C\c1ccc[c]([Sb](=[O])([OH])[OH])c1
inactive: Potency [2] > 11.4 µM | activity change, negative = inhibition [3] -8.12% | activity change, negative = inhibition [4] -9.5% [at 2.29 µM] | activity change, negative = inhibition [5] 12.6% | activity, negative = inhibition [6] -20.4% | Potency [7] > 46 µM | Potency [8] > 9.22 µM | activity change, negative = inhibition [9] 3.13% [at 11.4 µM] | outcome [10]

COc1cc2c(cc1OC)[C@@]13CCN4CC5=CCO[C@H](CC(=O)O)[C@@H]([C@H]1N2)[C@H]5C[C@H]43
inactive: Potency [2] > 11.4 µM | activity change, negative = inhibition [3] -1.41% | Potency [4] | activity change, negative = inhibition [5] 9.02% | activity, negative = inhibition [6] 1.37% | Potency [7] > 46 µM | Potency [8] > 9.22 µM | outcome [10]

CS(=N)(=O)CC[C@H](N)P(=O)(O)O (stereo partly drawn)
inactive: Potency [2] > 11.4 µM | activity change, negative = inhibition [3] -0.909% | Potency [4] | activity change, negative = inhibition [5] -0.082% | activity, negative = inhibition [6] 2.22% | Potency [7] > 46 µM | Potency [8] > 9.22 µM | activity change, negative = inhibition [9] -2.65% [at 11.4 µM] | outcome [10]
